Data as given in PubChem BioAssay.
The source made the active and inactive calls.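 Rule for the calls, unless noted: active = mean z-score across replicates of 1.96 or higher in either the MELAS or the Rieske mutant cell line; inactive = the rest.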 Where a SMILES comes first, the peptide text is derived from it. Bridges are numbered along the chain shown (N, C = ends). [ ]: non-standard residue; d: D form. The star is where a group is joined. Heptanoyl(5-Me) = CCC(C)CCCC(=O)*; Dab = NCC[C@H](N)C(=O)O

Experiments:
[1] = survival rescue of mitochondrial mutant cells in low glucose, primary screen, MELAS cybrids, Rieske KO mouse fibroblasts, CellTiter-Glo (AID 1508586);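 note: z relative to plate mean and SD of compound and empty wells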
[2] = target: NAD(+) hydrolase SARM1 (Homo sapiens) (UniProt Q6SZW1); assay: SARM1 TIR NADase inhibitors, cell lysate, NAD-Glo luminescence (AID 1508614;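 active = compound whose remaining NAD level is above about 45 nM, limit read from the data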;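 note: higher remaining NAD means stronger inhibition of SARM1 NADase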); conditions: SAM-TIR HEK293T lysate NADase, at 1 µM, stronger effect = higher value
[3] = viability rescue of complex I mutant cybrids, primary screen, cell-based, galactose medium, ATP luminescence (AID 1645843;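 active = z-score of at least 1.8 in each of two replicates, scored against plate mean and spread of sample wells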;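 note: positive z means more ATP and so rescue of galactose-driven cybrid death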); conditions: complex I mutant cybrid cells, 72 h, stronger effect = higher value
[4] = target: Mitogen-activated protein kinase 7 (Homo sapiens) (UniProt Q13164); assay: ERK5 transactivation activators in reporter cells, primary screen, cell-based, HTS (AID 1508626;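 active = luciferase signal above three times the same-plate solvent-only control wells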;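 note: luciferase driven by Gal4-ERK5 fusion binding five Gal4 sites before minimal TATA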); conditions: HeLa Gal4-ERK5 transactivation, 18 h, at 5 µM, stronger effect = higher value
[5] = phospholipid biosynthesis inhibitors in animal cells, primary screen, cell-based, LOPAC library, screen 4 (AID 1347384; call rule not given here); conditions: phospholipid biosynthesis inhibition screen, at 10 µM
[6] = circadian clock period modulators, cell-based, LOPAC library, luminescence reporter (AID 2774; call rule not given here;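 note: values are relative to mean of DMSO wells on each plate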); conditions: circadian reporter cells, at 7 µM, actives lie on both sides
[7] = tested on: Hepatitis C virus NS3 helicase; assay: HCV NS3 helicase inhibitors, primary screen, biochemical, fluorescence polarization, LOPAC1280 library (AID 687035; in the data active = inhibition above about 37%); conditions: Purified HCV NS3 helicase, Cy5-dT15 ssDNA binding fluorescence polarization; stronger effect = higher value; concentration not given here
[8] = Cy5 fluorescence quenching or enhancement artefacts, artefact control for HCV NS3 helicase inhibitor project, biochemical, LOPAC1280 (AID 687037; call rule not given here); conditions: Cy5-DNA-NS3h complex fluorescence interference counterscreen
[9] = MELAS cybrid survival, CellTiter-Glo 48 h, stronger effect = higher value
[10] = Rieske KO mouse fibroblast survival, CellTiter-Glo 72 h

Chain of NAD(+) hydrolase SARM1 (Homo sapiens) (Q6SZW1 whole entry, looked up): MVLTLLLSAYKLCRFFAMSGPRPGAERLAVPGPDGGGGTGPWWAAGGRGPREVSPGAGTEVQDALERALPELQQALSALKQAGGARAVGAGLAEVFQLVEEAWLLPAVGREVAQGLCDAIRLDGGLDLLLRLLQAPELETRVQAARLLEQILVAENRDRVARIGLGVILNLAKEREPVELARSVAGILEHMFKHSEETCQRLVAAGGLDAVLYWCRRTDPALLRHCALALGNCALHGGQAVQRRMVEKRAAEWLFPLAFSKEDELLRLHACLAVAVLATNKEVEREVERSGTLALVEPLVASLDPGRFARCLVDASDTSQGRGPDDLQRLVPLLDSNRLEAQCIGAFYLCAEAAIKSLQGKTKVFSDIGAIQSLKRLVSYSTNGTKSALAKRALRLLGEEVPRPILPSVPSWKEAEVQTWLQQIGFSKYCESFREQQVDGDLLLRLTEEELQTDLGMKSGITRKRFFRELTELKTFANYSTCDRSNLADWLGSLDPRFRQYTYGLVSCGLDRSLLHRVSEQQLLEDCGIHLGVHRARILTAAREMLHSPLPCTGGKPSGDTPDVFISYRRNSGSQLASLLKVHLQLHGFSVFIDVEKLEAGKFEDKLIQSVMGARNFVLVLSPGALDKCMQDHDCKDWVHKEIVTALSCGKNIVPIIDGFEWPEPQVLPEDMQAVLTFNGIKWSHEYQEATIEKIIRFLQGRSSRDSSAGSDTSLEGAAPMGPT
Chain of Mitogen-activated protein kinase 7 (Homo sapiens) (Q13164 whole entry, looked up, the tested form may be a part): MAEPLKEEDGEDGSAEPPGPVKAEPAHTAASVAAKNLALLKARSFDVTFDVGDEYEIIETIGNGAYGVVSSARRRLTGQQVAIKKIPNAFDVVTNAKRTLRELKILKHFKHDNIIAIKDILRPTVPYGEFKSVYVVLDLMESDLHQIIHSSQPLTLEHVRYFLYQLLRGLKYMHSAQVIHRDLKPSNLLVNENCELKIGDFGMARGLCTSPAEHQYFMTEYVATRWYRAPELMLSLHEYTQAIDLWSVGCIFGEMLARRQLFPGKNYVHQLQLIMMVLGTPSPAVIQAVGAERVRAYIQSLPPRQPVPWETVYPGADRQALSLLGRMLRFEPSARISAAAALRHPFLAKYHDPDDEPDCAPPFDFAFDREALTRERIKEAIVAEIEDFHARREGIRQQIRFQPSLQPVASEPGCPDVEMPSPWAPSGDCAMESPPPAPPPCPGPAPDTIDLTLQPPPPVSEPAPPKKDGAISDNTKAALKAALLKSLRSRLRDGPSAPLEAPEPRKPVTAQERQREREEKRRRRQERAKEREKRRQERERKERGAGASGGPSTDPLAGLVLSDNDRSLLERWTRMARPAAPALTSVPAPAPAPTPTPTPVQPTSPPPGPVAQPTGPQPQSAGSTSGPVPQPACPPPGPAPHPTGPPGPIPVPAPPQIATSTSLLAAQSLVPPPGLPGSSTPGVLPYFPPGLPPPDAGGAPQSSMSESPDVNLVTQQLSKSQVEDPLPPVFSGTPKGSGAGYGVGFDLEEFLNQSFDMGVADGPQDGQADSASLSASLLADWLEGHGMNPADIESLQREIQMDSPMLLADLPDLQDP

## C=Cc1c(C)c2cc3nc(cc4[nH]c(cc5nc(cc1[nH]2)C(C)=C5CCC(=O)O)c(CCC(=O)OC)c4C)[C@@]1(C)C3=CC=C(C(=O)OC)C1C(=O)OC (stereo partly specified)
[1]; [9]
  z-score: 1.85 (inactive)
[1]; [10]
  z-score: 1.33

## CO/N=C(\C(=O)N[C@@H]1C(=O)N2C(C(=O)OC(C)OC(C)=O)=C(COC(N)=O)CS[C@H]12)c1ccco1 (stereo partly specified)
[1]; [9]
  z-score: 0.525 (inactive)
[1]; [10]
  z-score: 0.0681
[2]
  remaining NAD: 10 nM (inactive)

## Cc1cc(=O)c(C(=O)N[C@@H](C(=O)N[C@@H]2C(=O)N3C(C(=O)O)=C(CSc4nnnn4C)CS[C@H]23)c2ccc(O)cc2)c[nH]1
[1]; [9]
  z-score: 0.177 (inactive)
[1]; [10]
  z-score: -0.0348
[2]
  remaining NAD: 10 nM (inactive)

## CC[C@H]1OC(=O)C[C@@H](O)[C@H](C)[C@@H](O[C@@H]2O[C@H](C)[C@@H](O[C@H]3CC(C)(O)[C@@H](O)[C@H](C)O3)[C@H](N(C)C)[C@H]2O)[C@@H](CC=O)C[C@@H](C)C(=O)/C=C/C(C)=C/[C@@H]1CO[C@@H]1O[C@H](C)[C@@H](O)[C@@H](OC)[C@H]1OC (stereo partly specified)
[1]; [9]
  z-score: 0.259 (inactive)
[1]; [10]
  z-score: -0.21

## N[C@@H](C(=O)N[C@@H]1C(=O)N2C(C(=O)O)=C(Cl)CC[C@H]12)c1ccccc1
[1]; [9]
  z-score: 0.0513 (inactive)
[1]; [10]
  z-score: -0.0591

## CN1CCN(S(=O)(=O)c2cc(C(=O)NCCc3ccccn3)cc(-c3ccccc3)c2)CC1
[1]; [9]
  z-score: -0.308 (inactive)
[1]; [10]
  z-score: -0.279
[3]
  z-score: -0.695 (inactive)

## CC(=O)[C@@]12OC(C)(c3ccccc3)O[C@@H]1C[C@H]1[C@@H]3CCC4=CC(=O)CC[C@]4(C)[C@H]3CC[C@@]12C (stereo partly specified)
[1]; [9]
  z-score: 0.905 (inactive)
[1]; [10]
  z-score: 1.8

## Nc1nc(NC2CC2)c2ncn([C@H]3C=C[C@@H](CO)C3)c2n1
[1]; [9]
  z-score: 1.09 (inactive)
[1]; [10]
  z-score: -0.0348
[2]
  remaining NAD: 10 nM (inactive)

## CCC(C)CCCC(=O)N[C@@H](CCN)C(=O)N[C@H](C(=O)N[C@@H](CCN)C(=O)N[C@H]1CCNC(=O)[C@H]([C@@H](C)O)NC(=O)[C@H](CCN)NC(=O)[C@H](CCN)NC(=O)[C@H](CC(C)C)NC(=O)[C@@H](CC(C)C)NC(=O)[C@H](CCN)NC1=O)[C@@H](C)O (stereo partly drawn) ({Heptanoyl(5-Me)}-[Dab]T[Dab][Dab][Dab][dL]L[Dab][Dab]T; lactam 4-C)
[1]; [9]
  z-score: -0.0594 (inactive)
[1]; [10]
  z-score: 0.188

## C[N+]1(C)[C@@H]2CC(OC(=O)C(CO)c3ccccc3)C[C@H]1[C@@H]1O[C@@H]12 (stereo partly specified)
[1]; [9]
  z-score: -0.282 (inactive)
[1]; [10]
  z-score: 0.781

## N[C@@H]1CCCCN(c2c(F)cc3c(=O)c(C(=O)O)cn(C4CC4)c3c2Cl)C1
[1]; [9]
  z-score: 0.702 (inactive)
[1]; [10]
  z-score: -0.618

## C/C=C/C1=C(C(=O)O)N2C(=O)[C@@H](NC(=O)[C@H](N)c3ccc(O)cc3)[C@H]2SC1
[1]; [9]
  z-score: -0.679 (inactive)
[1]; [10]
  z-score: -1.17
[2]
  remaining NAD: 10 nM (inactive)
[4]
  luciferase signal: 48 AU (inactive)

## O=C1N[C@@H](CSCc2ccccc2)C(=O)N2CCN(C(=O)Oc3ccccc3)C[C@H]12
[1]; [9]
  z-score: 1.38 (inactive)
[1]; [10]
  z-score: -0.171
[3]
  z-score: -1.57 (inactive)

## COCCNC(=O)COc1ccc(OCCNC[C@H](O)COc2ccccc2)cc1
[5]
  outcome: inactive

## COc1cccc2c1C(=O)c1c(O)c3c(c(O)c1C2=O)C[C@@](O)(C(=O)CO)C[C@@H]3O[C@@H]1C[C@H](N)[C@@H](O)[C@H](C)O1
[1]; [9]
  z-score: 6.67 (active)
[1]; [10]
  z-score: -1.72

## CN1[C@@H]2CC[C@@H]1CC(OC(=O)C(CO)c1ccccc1)C2 (stereo partly specified)
[1]; [9]
  z-score: 0.0633 (inactive)
[1]; [10]
  z-score: -0.0663

## Cc1ccc2c(-c3cc4c(n(CC5CC5)c3=O)CCN(C(=O)c3ccc5c(c3)OCO5)C4)cccc2n1
[1]; [9]
  z-score: 2.47 (active)
[1]; [10]
  z-score: 3.71
[3]
  z-score: -0.54 (inactive)

## O=C(Cn1cnc2ccccc21)N1CCc2c(cc(-c3cccc(Cl)c3)c(=O)n2CC2CC2)C1
[1]; [9]
  z-score: 0.334 (inactive)
[1]; [10]
  z-score: -0.586
[3]
  z-score: -0.315 (inactive)

## N#CC(=C(\N)Sc1ccccc1N)/C(C#N)=C(/N)Sc1ccccc1N
[6]
  period change: -0.02 h (inactive)
[7]
  inhibition: -1% (inactive)
[8]
  fluorescence ratio (interference): 1 (inactive)
[5]
  outcome: inactive
[3]
  z-score: -1.33 (inactive)

## CCOC([O-])=Nc1c[n+](N2CCOCC2)no1
[7]
  inhibition: -3% (inactive)
[8]
  fluorescence ratio (interference): 1 (inactive)
[5]
  outcome: inactive

## CCOc1ncc(S(=O)(=O)N2CCN(CC)CC2)cc1-c1nc2c(CC)n(CCOC)nc2c(=O)[nH]1
[5]
  outcome: inactive

## COc1cc(Br)c(C[N+]2(CCOCCC3CC[C@H]4C[C@@H]3C4(C)C)CCOCC2)cc1OC (stereo partly specified)
[1]; [9]
  z-score: -1.55 (inactive)
[1]; [10]
  z-score: 0.547

## C[C@H](CSC(=O)c1ccccc1)C(=O)N1C[C@@H](Sc2ccccc2)CC1C(=O)O (stereo partly specified)
[5]
  outcome: inactive

## C#C[C@]1(OC(C)=O)CC[C@H]2[C@@H]3CCC4=CC(=NO)CC[C@@H]4[C@H]3CC[C@@]21CC
[1]; [9]
  z-score: 0.995 (inactive)
[1]; [10]
  z-score: 0.685

## CO[C@H]1/C=C/O[C@@]2(C)Oc3c(C)c(O)c4c(O)c(c(/C=N/N5CCN(C6CCCC6)CC5)c(O)c4c3C2=O)NC(=O)/C(C)=C\C=C\[C@H](C)[C@H](O)[C@@H](C)[C@@H](O)[C@@H](C)[C@H](OC(C)=O)[C@@H]1C
[1]; [9]
  z-score: 0.699 (inactive)
[1]; [10]
  z-score: 0.251

## CN(C)C(=O)N=NC(=O)N(C)C
[7]
  inhibition: -4% (inactive)
[8]
  fluorescence ratio (interference): 1 (inactive)
[5]
  outcome: inactive

## CC(C)CC(NP(=O)(O)OC1OC(C)C(O)C(O)C1O)C(=O)NC(Cc1c[nH]c2ccccc12)C(=O)O (stereo unspecified)
[1]; [9]
  z-score: -0.408 (inactive)
[1]; [10]
  z-score: 0.685

## COc1ccc(C[C@@H]2c3cc(OC)c(OC)cc3CC[N@+]2(C)CCC(=O)OCCCCCOC(=O)CC[N@@+]2(C)CCc3cc(OC)c(OC)cc3[C@H]2Cc2ccc(OC)c(OC)c2)cc1OC
[1]; [9]
  z-score: -1.09 (inactive)
[1]; [10]
  z-score: -0.143

## CCOc1ccccc1O[C@@H](c1ccccc1)[C@H]1CNCCO1
[1]; [9]
  z-score: -0.0519 (inactive)
[1]; [10]
  z-score: -0.0896

## CCCCCc1ccc(/C=C/C(=O)Nc2cc(Cl)ccc2C(=O)O)cc1
[5]
  outcome: inactive

## CNCC[C@@H](Oc1cccc2ccccc12)c1cccs1
[1]; [9]
  z-score: -0.177 (inactive)
[1]; [10]
  z-score: 0.977

## CC=C(C)C(=O)O[C@H]1[C@H](OC(C)=O)C2(CO)C(CC1(C)C)C1=CCC3C4(C)CCC(OC5O[C@H](C(=O)O)[C@@H](O[C@@H]6O[C@H](CO)[C@@H](O)[C@H](O)[C@H]6O)[C@H](O)[C@H]5O[C@@H]5O[C@H](CO)C(O)[C@H](O)[C@H]5O)[C@](C)(CO)C4CCC3(C)[C@]1(C)C[C@H]2O (stereo partly specified)
[1]; [9]
  z-score: 0.702
[1]; [10]
  z-score: 2.95

## CC(=O)OCC(=O)[C@@]1(O)CC[C@H]2[C@@H]3CCC4=CC(=O)CC[C@]4(C)C3(F)[C@@H](O)C[C@@]21C (stereo partly specified)
[1]; [9]
  z-score: -0.171 (inactive)
[1]; [10]
  z-score: -0.231
